# A number with no mark means an inactive call. Records with an inconclusive call do not appear. Where a call stands in place of a potency, no number is given. Activity calls are given as the source filed them. Unless noted, calls follow the shape of the dose curve; as a rule, active = well fitted curve in the direction sought with a large enough effect in the repeat runs; inconclusive = weak or mixed curves; inactive = no such curve, though single readings can be large; an effect the other way counts as inactive or inconclusive.
# Tests used:
# [1] = target: Thyrotropin receptor (Homo sapiens) (UniProt P16473); assay: qHTS assay to identify small molecule antagonists of the thyroid stimulating hormone receptor (TSHR) signaling pathway (AID 1259385; calls by dose curve; also: nearly all actives have a fitted effect of over 20% in size)
# How it was run: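 Antagonist mode: compound-treated TSHR-expressing HEK293 cells were stimulated with 1.5 ng/mL TSH (final) in presence of Ro20-1724 for 30 min at RT. HTRF cAMP detection after 1 h; each compound tested at 15 concentrations, triplicate.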
# [2] = qHTS assay to identify small molecule agonists of the estrogen receptor alpha (ER-alpha) signaling pathway in the presence of an antagonist - cell viability counter screen (AID 1259386);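 also: series mostly up to about 92 µM; cells exposed to compounds for 22 h at 37 °C before the viability read; nearly all actives have a fitted effect of over 30% in size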
# How it was run: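 Viability counter screen using VM7Luc4E2 (full-length ER-alpha, four ERE-luciferase). The cells were treated with compounds alongside ICI-182,780 10.0nM for 22hr, and live-cell protease fluorescence was quantified with CellTiter-Fluor.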
# [3] = target: Progesterone receptor (Homo sapiens) (UniProt P06401); assay: qHTS assay to identify small molecule antagonists of the progesterone receptor (PR) signaling pathway (AID 1346795; active = well fitted inhibition curve with a large enough effect in the signal ratio in the repeat runs, not every such curve was filed as active; the % refers to the signal ratio)
# How it was run: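 Inhibition of R5020-induced (1 nM final) beta-lactamase reporter signal in PR-UAS-bla HEK293T cells was scored by FRET fluorescence after overnight (16 hr) compound treatment.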
# [4] = qHTS assay to identify small molecule antagonists of the progesterone receptor (PR) signaling pathway - cell viability counter screen (AID 1346798); also: series mostly up to about 92 µM; nearly all actives have a fitted effect of over 50% in size
# How it was run: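 ATP content as viability readout: CellTiter-Glo luminescence, 30 min room temperature, in PR-UAS-bla HEK293T cells after 16 hr compound/R5020 treatment at 37C and 5% CO2.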
# [5] = qHTS assay to identify small molecule agonists of the progesterone receptor (PR) signaling pathway - cell viability counter screen (AID 1346799; calls by dose curve; also: nearly all actives have a fitted effect of over 45% in size)
# How it was run: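 Cytotoxicity in PR-bla HEK293T cells: 16 h compound, 37C; CellTiter-Glo added post-FRET read; luminescence after 30 min RT.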
# [6] = qHTS assay to identify small molecule antagonists of the TGF-beta/Smad signaling pathway - cell viability counter screen (AID 1346824); also: nearly all actives have a fitted effect of over 50% in size
# How it was run: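 Cytotoxicity counter-screen run in the same wells as the beta-lactamase Smad reporter read: CellTiter-Glo luminescence after 30 min at room temperature. HEK 293T SBE-bla cells had 5 hr compound exposure at 37 C with TGF-beta1 (0.25 ng/mL stock).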
# [7] = qHTS assay to identify small molecule agonists of the TGF-beta/Smad signaling pathway - cell viability counter screen (AID 1346829); also: top concentration of the series differs between compounds; nearly all actives have a fitted effect of over 45% in size
# How it was run: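 Tox21 qHTS format: SBE-bla HEK 293T cells treated with DMSO-dissolved compounds for 5 hr; CellTiter-Glo luminescence after 30 min at room temperature.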
# [8] = qHTS assay to identify small molecule agonists of the TGF-beta/Smad signaling pathway (AID 1346859; active = well fitted activation curve with a large enough effect in the signal ratio in the repeat runs, not every such curve was filed as active; the % refers to the signal ratio; also: series mostly up to about 77 µM)
# How it was run: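 Stable Smad binding element-beta-lactamase HEK 293T cells; 5 hr compound exposure at 37 C under 5% CO2; 2 hr room-temperature substrate step; fluorescence excited at 405 nm, collected at 460 nm and 530 nm.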
# [9] = target: Thyrotropin-releasing hormone receptor (Homo sapiens) (UniProt P34981); assay: qHTS assay to identify small molecule antagonists of the thyrotropin-releasing hormone receptor (TRHR) signaling pathway (AID 1346877; active = well fitted inhibition curve with a large enough effect in the repeat runs, not every such curve was filed as active; also: series mostly up to about 51 µM)
# How it was run: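 Following an 18 h incubation at 37 °C and a 2 h calcium dye load, TRHR-HEK293 cells were exposed to compound (5 min, room temperature) and challenged with TRH, 1 nM final.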
# [10] = target: Thyrotropin-releasing hormone receptor (Homo sapiens) (UniProt P34981); assay: qHTS assay to identify small molecule agonists of the thyrotropin-releasing hormone receptor (TRHR) signaling pathway (AID 1346891; calls by dose curve;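 also: HEK293 cells expressing TRHR with calcium dye readout; series mostly up to about 58 µM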)
# How it was run: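 In 1536-format, 1500 TRHR-Hek293 cells per well grew 18 h, took up calcium dye for 2 h at 37 °C, received compound, and were read kinetically; 15-point titrations, triplicates.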
# [11] = Human pregnane X receptor (PXR) small molecule agonists, qHTS cell viability counter screen (AID 1346977); also: nearly all actives have a fitted effect of over 50% in size
# How it was run: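 Readout is CellTiter-Fluor fluorescence from PXR-Luc HepG2 cells. Plated cells rested 5hr, then were treated with compounds for 24hr at 37C and 5% CO2, with reagent present during the last hour.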
# [12] = Caspase-3/7 induction in HepG2 cells by small molecules, qHTS assay (AID 1346978); also: nearly all actives have a fitted effect of over 15% in size
# How it was run: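 Caspase-3/7 induction was measured by Caspase-Glo 3/7 luminescence (30 min, room temperature) after a 17 hr compound exposure of wild-type HepG2 cells seeded at 2,000 per well and pre-incubated 5 hr.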
# [13] = Caspase-3/7 induction in CHO-K1 cells by small molecules, qHTS cell viability counter screen (AID 1346979); also: nearly all actives have a fitted effect of over 35% in size
# How it was run: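 To flag cytotoxic compounds, treated CHO-K1 wild-type cells were given CellTiter-Fluor at 16hr and read fluorescently after 1hr at 37C; the caspase-3/7 luminescence was measured in these same wells.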
# [14] = Caspase-3/7 induction in CHO-K1 cells by small molecules, qHTS assay (AID 1346980); also: nearly all actives have a fitted effect of over 15% in size
# How it was run: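 Luminescent Caspase-Glo 3/7 read (30min, room temperature) quantified apoptosis induction. Cells were wild-type CHO-K1, treated with compound for 17hr at 37 C and 5% CO2.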
# [15] = Caspase-3/7 induction in HepG2 cells by small molecules, qHTS cell viability counter screen (AID 1346981); also: series mostly up to about 92 µM; nearly all actives have a fitted effect of over 30% in size
# How it was run: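 Viability determined by CellTiter-Fluor fluorescence in HepG2 wells also used for the luminescent Caspase-Glo 3/7 read. Compounds were present for 16 hr at 37 C, 5% CO2 before reagent addition.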
# [16] = target: Nuclear receptor subfamily 1 group I member 2 (Homo sapiens) (UniProt O75469); assay: Human pregnane X receptor (PXR) small molecule agonists, qHTS assay (AID 1346982); also: nearly all actives have a fitted effect of over 35% in size
# How it was run: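 Compound-induced hPXR transactivation of a CYP3A4 luciferase reporter was scored in HepG2 PXR-Luc cells over 24 hr at 37 C, 5% CO2, by luminescence.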
# [17] = target: Nuclear receptor subfamily 1 group I member 2 (Rattus norvegicus) (UniProt Q9R1A7); assay: Rat pregnane X receptor (rPXR) activation by small molecules, qHTS assay (AID 1346983); details: rPXR luciferase reporter cells, One-Glo luminescence, 24 h; max activation: hits give high values; also: nearly all actives have a fitted effect of over 20% in size
# How it was run: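 Luminescent readout (One-Glo luciferase, 30 min room temperature) followed 24 hr compound treatment at 37 C of rPXR cells plated 2,000 per well and preincubated 5hr; qHTS format with compounds delivered in DMSO.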
# [18] = target: Nuclear receptor subfamily 1 group I member 2 (Homo sapiens) (UniProt O75469); assay: CYP3A4 induction through human pregnane X receptor (PXR) by small molecules, qHTS assay (AID 1346984); also: nearly all actives have a fitted effect of over 40% in size
# How it was run: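 Readings come from a luciferase reporter: DPX-2 cells, which are HepG2 cotransfected with PXR and a CYP3A4-promoter construct, were exposed to test compounds for 24 h at 37C before One-Glo detection.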
# [19] = target: Nuclear receptor subfamily 1 group I member 2 (Homo sapiens) (UniProt O75469); assay: Human pregnane X receptor (PXR) activation by small molecules, qHTS assay (AID 1346985); also: nearly all actives have a fitted effect of over 40% in size
# How it was run: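 DPX-2 cells (HepG2 co-transfected with a PXR response element and a CYP3A4-promoter luciferase construct) were seeded at 2,000 per well, rested 5 hr at 37C, then exposed to DMSO-dissolved compounds for 24 hr. Activation was read as luciferase luminescence.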
# [20] = target: Progesterone receptor (Homo sapiens) (UniProt P06401); assay: qHTS assay to identify small molecule agonists of the progesterone receptor (PR) signaling pathway (AID 1346784; calls by dose curve; also: nearly all actives have a fitted effect of over 30% in size; also: potency is read from the fitted curve at half-maximal effect)
# How it was run: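 Using charcoal-stripped serum (2%) to limit endogenous steroids, PR-UAS-bla HEK 293T cells received compounds for 16 hr at 37C after 6 hr plating; beta-lactamase FRET fluorescence was recorded following 2 hr substrate loading at room temperature.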
# Chain of Thyrotropin receptor (Homo sapiens) (P16473 whole entry, looked up): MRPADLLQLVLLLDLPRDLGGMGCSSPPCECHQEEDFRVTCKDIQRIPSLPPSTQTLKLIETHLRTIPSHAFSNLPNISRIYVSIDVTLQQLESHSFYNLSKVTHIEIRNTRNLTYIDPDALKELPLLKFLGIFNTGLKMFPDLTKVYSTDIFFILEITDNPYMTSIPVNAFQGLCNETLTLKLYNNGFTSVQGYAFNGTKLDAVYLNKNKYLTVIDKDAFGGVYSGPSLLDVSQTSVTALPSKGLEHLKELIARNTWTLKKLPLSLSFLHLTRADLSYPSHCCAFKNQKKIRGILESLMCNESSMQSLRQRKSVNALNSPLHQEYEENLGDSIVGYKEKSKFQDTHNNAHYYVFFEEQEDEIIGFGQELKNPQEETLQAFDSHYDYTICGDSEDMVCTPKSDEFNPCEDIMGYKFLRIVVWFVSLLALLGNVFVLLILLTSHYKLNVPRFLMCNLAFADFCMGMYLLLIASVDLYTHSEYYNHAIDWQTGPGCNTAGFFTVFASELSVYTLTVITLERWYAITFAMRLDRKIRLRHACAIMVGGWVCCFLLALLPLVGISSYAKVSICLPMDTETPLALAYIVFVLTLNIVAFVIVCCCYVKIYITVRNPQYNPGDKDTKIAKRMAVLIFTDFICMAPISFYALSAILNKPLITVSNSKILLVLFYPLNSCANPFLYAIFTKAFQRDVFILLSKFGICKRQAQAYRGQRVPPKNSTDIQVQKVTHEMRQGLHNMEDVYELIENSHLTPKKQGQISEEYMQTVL
# Chain of Progesterone receptor (Homo sapiens) (P06401 whole entry, looked up): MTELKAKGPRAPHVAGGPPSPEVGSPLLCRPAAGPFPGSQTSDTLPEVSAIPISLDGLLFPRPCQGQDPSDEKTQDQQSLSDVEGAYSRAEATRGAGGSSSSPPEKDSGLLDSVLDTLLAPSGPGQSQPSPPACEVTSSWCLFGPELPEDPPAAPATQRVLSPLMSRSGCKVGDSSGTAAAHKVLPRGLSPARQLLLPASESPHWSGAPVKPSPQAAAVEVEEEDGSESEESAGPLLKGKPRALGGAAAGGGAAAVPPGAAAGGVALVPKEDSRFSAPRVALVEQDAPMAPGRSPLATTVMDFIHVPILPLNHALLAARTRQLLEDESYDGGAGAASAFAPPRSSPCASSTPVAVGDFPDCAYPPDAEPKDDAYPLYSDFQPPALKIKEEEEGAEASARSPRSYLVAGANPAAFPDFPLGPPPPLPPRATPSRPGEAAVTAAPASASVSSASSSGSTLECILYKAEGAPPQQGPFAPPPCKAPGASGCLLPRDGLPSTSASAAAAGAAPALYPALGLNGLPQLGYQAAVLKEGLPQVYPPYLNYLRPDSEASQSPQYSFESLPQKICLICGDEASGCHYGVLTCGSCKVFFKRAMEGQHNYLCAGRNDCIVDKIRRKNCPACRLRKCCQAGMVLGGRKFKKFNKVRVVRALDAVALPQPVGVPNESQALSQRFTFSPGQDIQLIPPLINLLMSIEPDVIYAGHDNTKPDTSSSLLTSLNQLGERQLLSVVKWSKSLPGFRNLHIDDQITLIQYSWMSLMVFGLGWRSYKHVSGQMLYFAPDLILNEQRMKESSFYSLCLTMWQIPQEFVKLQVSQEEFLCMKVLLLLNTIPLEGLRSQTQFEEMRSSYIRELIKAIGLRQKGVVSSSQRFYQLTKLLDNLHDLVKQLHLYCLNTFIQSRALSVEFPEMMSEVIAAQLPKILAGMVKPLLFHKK
# Chain of Nuclear receptor subfamily 1 group I member 2 (Homo sapiens) (O75469 whole entry, looked up): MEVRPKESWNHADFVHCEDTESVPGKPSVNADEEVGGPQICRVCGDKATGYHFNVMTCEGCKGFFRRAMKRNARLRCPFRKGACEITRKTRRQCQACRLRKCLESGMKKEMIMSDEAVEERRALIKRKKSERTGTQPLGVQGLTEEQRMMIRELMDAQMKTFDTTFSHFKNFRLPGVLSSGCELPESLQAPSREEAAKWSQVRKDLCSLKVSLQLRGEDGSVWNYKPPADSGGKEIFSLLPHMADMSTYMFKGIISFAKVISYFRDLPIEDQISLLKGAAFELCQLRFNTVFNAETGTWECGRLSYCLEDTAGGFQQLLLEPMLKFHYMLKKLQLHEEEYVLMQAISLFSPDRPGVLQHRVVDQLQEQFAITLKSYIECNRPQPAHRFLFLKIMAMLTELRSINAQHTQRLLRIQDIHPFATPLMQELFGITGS
# Chain of Thyrotropin-releasing hormone receptor (Homo sapiens) (P34981 whole entry, looked up): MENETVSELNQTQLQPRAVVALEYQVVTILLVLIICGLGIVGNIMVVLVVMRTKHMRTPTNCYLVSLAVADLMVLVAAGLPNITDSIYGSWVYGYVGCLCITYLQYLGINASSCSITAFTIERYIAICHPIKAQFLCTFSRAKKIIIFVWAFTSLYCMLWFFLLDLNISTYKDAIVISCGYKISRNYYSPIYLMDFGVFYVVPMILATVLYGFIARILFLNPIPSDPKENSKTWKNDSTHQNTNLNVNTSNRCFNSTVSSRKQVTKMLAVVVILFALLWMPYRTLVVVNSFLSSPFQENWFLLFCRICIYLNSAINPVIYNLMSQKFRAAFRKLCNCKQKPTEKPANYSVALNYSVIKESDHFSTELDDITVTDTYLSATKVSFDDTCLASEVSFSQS
# Chain of Nuclear receptor subfamily 1 group I member 2 (Rattus norvegicus) (Q9R1A7 whole entry, looked up): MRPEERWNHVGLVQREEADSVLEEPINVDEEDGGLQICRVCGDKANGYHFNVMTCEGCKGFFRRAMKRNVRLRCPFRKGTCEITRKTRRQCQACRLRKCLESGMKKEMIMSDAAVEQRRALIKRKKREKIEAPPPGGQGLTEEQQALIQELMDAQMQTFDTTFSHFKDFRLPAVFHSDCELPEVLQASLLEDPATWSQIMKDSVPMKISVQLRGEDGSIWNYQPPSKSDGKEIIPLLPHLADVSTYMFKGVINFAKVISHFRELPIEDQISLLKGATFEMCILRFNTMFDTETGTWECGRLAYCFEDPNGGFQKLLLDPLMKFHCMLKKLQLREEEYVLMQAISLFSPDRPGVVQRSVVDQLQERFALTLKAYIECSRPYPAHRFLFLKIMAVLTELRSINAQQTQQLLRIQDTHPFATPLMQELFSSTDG
Structure (SMILES),Potency [1],outcome [2],Potency [3],Potency [4],Potency [5],outcome [6],outcome [7],outcome [8],outcome [9],outcome [10],Potency [11],outcome [12],Potency [13],outcome [14],outcome [15],Potency [16],max activation [17],Potency [18],Potency [19],Potency [20]
CCCCCCCCCCCCCCCCCC(=O)OCCCCCCCCCCCCCC(C)C,inactive,inactive,inactive,inactive,inactive,inactive,inactive,inactive,inactive,inactive,inactive,inactive,inactive,inactive,inactive,inactive,–,–,–,–
COc1cc(O)cc(O)c1,inactive,inactive,inactive,inactive,inactive,inactive,inactive,inactive,inactive,inactive,inactive,inactive,inactive,inactive,inactive,inactive,-1.94%,inactive,inactive,–
CCC(=O)c1cccc(Cl)c1,inactive,inactive,–,inactive,–,inactive,–,inactive,inactive,inactive,inactive,–,inactive,inactive,inactive,inactive,–,–,–,1970 nM (active)
C=C(C)C1CC=C(C)C(O)C1 (centres undefined),inactive,inactive,–,inactive,–,inactive,inactive,inactive,inactive,inactive,inactive,inactive,inactive,inactive,inactive,–,–,–,–,–
C1=C\CC/C=C\CC/C=C\CC/1,–,inactive,inactive,inactive,inactive,inactive,inactive,–,–,–,inactive,–,inactive,inactive,inactive,inactive,–,–,–,inactive
O=C(O)/C=C/c1ccc(/C=C/C(=O)O)cc1,–,inactive,inactive,inactive,–,inactive,–,–,inactive,inactive,inactive,inactive,inactive,inactive,inactive,inactive,–,–,–,inactive
OC1OC[C@@H](O)[C@H](O)[C@H]1O (some centres undefined),–,inactive,inactive,inactive,inactive,inactive,inactive,inactive,inactive,inactive,inactive,inactive,inactive,inactive,inactive,inactive,–,–,–,inactive
NC(=O)c1ncn([C@@H]2O[C@H](CO)[C@@H](O)[C@H]2O)c1O,inactive,–,–,inactive,inactive,inactive,inactive,inactive,inactive,inactive,inactive,–,inactive,inactive,inactive,inactive,-0.429%,inactive,inactive,inactive
CC/C=C\CCCCO,–,inactive,inactive,inactive,inactive,inactive,inactive,–,inactive,inactive,inactive,inactive,inactive,inactive,inactive,inactive,–,–,–,inactive

# From PubChem BioAssay (Tox21)
